Data as given in PubChem BioAssay (EPA / NIEHS).
Records with an inconclusive call do not appear. The source made the active and inactive calls. How the source made its calls: active means hit-call score of the fitted dose curve at least 0.9, where 1 is the maximum; inconclusive means response in the unintended direction; inactive means score below 0.9.

assay: STM_H9_OrnCyssISnorm_ratio: Stemina devTOX quickPredict H9 human embryonic stem cell (hESC)-based Assay for Ornithine (ORN):Cystine (CYSS) Ratio (AID 2283714)
Procedure: STM_H9_secretome utilizes undifferentiated H9 cells to measure relative changes in two metabolites, ornithine (ORN) and cystine (CYSS) in the secretome, targeting a critical drop in the ORN/CYSS ratio as a biomarker for developmental toxicity.STM_H9_OrnCyssISnorm_ratio is one of 10 components calculated in the STM_H9_secretome assay. It is the ratio value of OrnISnorm_perc to CyssISnorm_perc.Data from the assay component STM_H9_OrnCyssISnorm_ratio was analyzed at the assay endpoint STM_H9_OrnCyssISnorm_ratio in the positive analysis fitting direction relative to DMSO as the negative control and baseline of activity. Using a type of binding reporter, gain or loss-of-signal activity can be used to understand relative metabolite change.
H9 hESCs maintained in a pluripotent state were exposed to test compound for 72h with chemical replenishment with media replacement every 24h. Cell-conditioned media from the final 24-h treatment period was collected for analysis of the targeted biomarker, and cell viability of the corresponding cell layer was assessed. The chemical library was tested in blinded fashion. Each test plate included 1uM Methotrexate (MTX; Selleck Chemicals, Houston, Texas) as a positive reference, 5 nM MTX as a negative reference, 0.1% DMSO as the neutral (vehicle) control, and sample-level media blanks.H9 cell-conditioned media from the final 24-h treatment period was collected for analysis of the targeted biomarker and cell viability was measured from the corresponding cell layer. Cell viability was measured using the CellTiter-Fluor assay (Promega, Madison, Wisconsin) based on proteolytic cleavage of a substrate to fluorescent signal proportional to the number of living cells. The cell viability Relative Fluorescence Unit (RFU) was background corrected and normalized to mean RFU of the neutral control (0.1% DMSO). The collected H9-cell-conditioned media samples were processed for targeted biomarker analysis as described (Palmer et al., 2013). Briefly, spent media samples were deproteinized (40% acetonitrile) and processed for UPLC-HRMS. Data acquisition was performed using 4 separate UPLC-HRMS systems, consisting of an Agilent 1290 Infinity LC system (Agilent Technologies) interfaced with an Agilent high-resolution mass spectrometer (models G6520A, G6520B, G6530A, and G6224A). A Waters Acquity UPLC BEH Amide column (2.1mm x 50mm, 1.7lm particle size; Waters, Milford, Massachusetts) maintained at 40C was applied for separation of metabolites using a 6.5min solvent gradient with 0.1% formic acid in water and 0.1% formic acid in acetonitrile (1.0ml/min flow rate). Data were acquired using MassHunter Acquisition software (version B 04.00, Agilent Technologies). The extracted ion chromatogram (EIC) areas for ORN, CYSS, and their respective spike-in C13-standards were determined using the Agilent MassHunter Quantitative Analysis software, version B.05.00 or newer (Agilent Technologies), and data were normalized as described in Palmer et al. (2017).

Row | SMILES | AC50 | outcome
1 | CC1=C(/C=C/C(C)=C/C=C/C(C)=C/C(=O)O)C(C)(C)CCC1 | 0.00532 µM (active) | 
2 | CN1CCN(c2ccccc2/C=C2\SCCN(c3ccc(Cl)c(Cl)c3)C2=O)CC1 | 7.71 µM (active) | 
3 | C[C@@H]1C[C@H]2[C@@H]3CCC4=CC(=O)C=C[C@]4(C)[C@@]3(F)[C@@H](O)C[C@]2(C)[C@@]1(O)C(=O)COP(=O)(O)O |  | inactive
4 | COc1ccc([N+](=O)[O-])cc1N |  | inactive
5 | O=C(O)Cc1cc(I)c(Oc2cc(I)c(O)c(I)c2)c(I)c1 |  | inactive
6 | Nc1cccc2c(N)cccc12 |  | inactive
7 | c1ccc2c(c1)ccc1ccccc12 | 78.7 µM (active) | 
8 | C#C[C@]1(O)CC[C@H]2[C@@H]3CCC4=CC(=O)CC[C@@H]4[C@H]3CC[C@@]21C | 74.8 µM (active) | 
9 | Cc1cc(CCN2CCN(c3nsc4ccccc34)CC2)cc2c1NC(=O)CC2(C)C | 7.94 µM (active) | 
10 | CCc1ccc(CCOc2ccc(CC3SC(=O)NC3=O)cc2)nc1 (configuration not stated) | 84.5 µM (active) | 
11 | O=C(OCCOCCOC(=O)c1ccccc1)c1ccccc1 |  | inactive
12 | CCN(CC)CCNc1ccc(CNC=O)c2sc3ccc(OC)cc3c(=O)c12 | 5.78 µM (active) | 
